# High-throughput results: PubChem BioAssay, Broad Institute
# The entries come from a sample that favours hits as a whole.
# Tg IFNy HTS = inhibitors of Toxoplasma gondii growth with IFN-gamma. 3.8% of 69,000 active. Toxoplasma gondii growth in IFN-gamma-treated host cells; stronger effect = lower value. activity change, negative = inhibition, % (concentration not given with the values); in the data active = activity change below about -70%, passing the limit was not always enough;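 note: host cells are HeLa cells infected with Toxoplasma gondii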
# A number is an active result; 0 = inactive; ! = not confirmed by another sample.
SMILES,Tg IFNy HTS
Cc1cc(F)ccc1NC(=O)Cn1ncc2c(N3CCN(c4ccccc4)CC3)ncnc21,0
Cc1ccc(-c2nc(CN3CCN(C(=O)Nc4ccc(C)c(C)c4)CC3)c(C)o2)cc1,0
O=C(Nc1ccccc1CO)c1cccc(CN2CCC2c2ccccc2)c1 (stereo unspecified),0
NC(c1ccccc1)c1cc2ccccc2cn1 (stereo unspecified),0
O=C(c1ccoc1)N1CCOCC2(CCN(c3ncccn3)C2)C1 (stereo unspecified),0
Cc1ccc(S(=O)(=O)N2CCC3(CC3C(=O)Nc3cccc(F)c3)C2)cc1 (stereo unspecified),0
Cc1ccc(C(=O)N2CC[C@@H]3[C@@H]2CCC(=O)N3Cc2csc(C)n2)o1,0
CCOc1ccc(-c2nc3c(s2)CN(S(=O)(=O)c2cc(F)ccc2C)CC3)cc1,-95
CC1CCN(S(=O)(=O)c2ccc3c(ccc(=O)n3CC(=O)NC3CC3)c2)CC1,0
Cc1ccc(N2Cc3ncn(CC(C)C)c3C(C(=O)O)C2)nn1 (stereo unspecified),0
COCCNC(=O)c1ccc(N(C)S(=O)(=O)c2ccccc2)cc1,0
COc1cc2c(cc1OC)C1c3ccccc3N(Cc3ccccc3)C(=O)N1CC2 (stereo unspecified),0
O=C(CCSc1nc(-c2ccc3c(c2)OCO3)cc(C(F)(F)F)n1)N1CCCCC1,-76
Cc1cccc(Nc2nc(-c3nnc(-c4ccccc4)o3)nc3ccccc23)c1C,0
Cc1cc(CC(C)CC(C)(C)C)n(O)c(=O)c1 (stereo unspecified),0
COC(=O)c1ccc(NC(=O)CSc2nnc3c(n2)[nH]c2ccc(F)cc23)cc1,-70
O=C(NCCc1csc(-c2ccc(Cl)cc2)n1)c1ccc(F)cc1,0
COCCO[C@@H]1CCN(S(=O)(=O)c2cccs2)[C@H]1Cc1ccccc1,0
Cc1cc(C)nc(N2CCC(n3nc(C)cc3C)CC2)n1,0
Cc1ccc(S(=O)(=O)N(C)C[C@H]2OCCCC[C@H](C)Oc3ccc(NC(=O)c4ccncc4)cc3C(=O)N([C@H](C)CO)C[C@@H]2C)cc1,0
C=CCn1cc(CN2CCC(c3cccc(OC)c3OC)C2)c(C)n1 (stereo unspecified),0
COc1cc(Nc2ncc(F)c(Nc3ccc4c(n3)N(COP(=O)(O)O)C(=O)C(C)(C)O4)n2)cc(OC)c1OC,-74
Brc1ccc2[nH]c3c(Br)cc(Br)cc3c2c1,0
CC(=O)N1C(C(=O)O)Cc2c([nH]c3ccccc23)C1C (stereo unspecified),0
Cn1cc(C2=C(c3cn(CCCSC(=N)N)c4ccccc34)C(=O)NC2=O)c2ccccc21,-77
SMILES,Tg IFNy HTS
COc1ccc(S(=O)(=O)N2CC3CCCC(C2)C3(O)c2cccnc2F)cc1 (stereo unspecified),0
CC(C)c1cc(C(C)C)c(S(=O)(=O)Nc2ccc(O)cc2)c(C(C)C)c1,-75
Cc1ccc(Cn2c(-c3ccc(F)cc3)c(-c3ccc(F)cc3)nnc2=O)cc1,-83.0
Cn1cc(N2CC3(CCN(C(=O)c4cccn4C)C3)CC2=O)cn1 (stereo unspecified),0
Cc1oc(-c2ccc(C(=O)NC3CCCCCC3)cc2)nc1CN1CCc2ccccc21,-93
CC1Cc2ccccc2N1C(=O)CCCNC(=O)c1ccc(=O)n(C)c1 (stereo unspecified),0
COC(=O)c1c(NCCC(C)C)c2cc(F)ccc2[nH]c1=O,0
Cc1cn(C2CC(O)C(CO)O2)c(=O)[nH]c1=O (stereo unspecified),0
CCn1c(CN2CC[C@@H](c3sccc3C)[C@H](O)C2)nc2ccccc21,0
c1ccc(CNc2ccc(C3c4ccccc4Oc4ccccc43)cc2)cc1,-96.5
Cn1cc(CN2CCC3(CC2)CN(Cc2cccnc2)C(=O)CO3)cn1,0
CS(=O)(=O)CC(=O)NC1CCCCC1,0
Cc1noc(C)c1C(=O)Oc1ccccc1,0
Cn1c(CN2CCC(c3ccn[nH]3)C2)nc2ccccc21 (stereo unspecified),0
C1CCC(c2nc(CN3CCCCC3CCN3CCOCC3)no2)C1 (stereo unspecified),0
CN1CCN(C2=Nc3cc(Cl)ccc3Nc3ccccc32)CC1,-95!
Cc1ccc(-c2nc(Cn3nnc(C(=O)Nc4cccc(Cl)c4)c3C)c(C)o2)cc1,0
Cc1nc(C)c(C(=O)N2CC(C(=O)N3CCCCCC3)C2)o1,0
CC(C)(C)c1ccc(C(=O)N2CCOCC2)s1,0
COCCN1C2CCC1CN(C(=O)c1cccc(C#N)c1)C2,0
C[C@H](CO)N1C[C@H](C)[C@H](CN(C)C(=O)Cc2cccnc2)Oc2cc(C#Cc3ccccc3F)ccc2S1(=O)=O,-89
Cn1ncc(-c2nc(-c3ccc(Cl)cc3)cs2)c1N,-83
Cc1ccc(C(=O)Nc2ccc(CN3CCN(C)CC3)c(C(F)(F)F)c2)cc1C#Cc1cnc2[nH]ncc2c1,-80
COc1ccc(-c2ccc(SCC(=O)N3c4cc(C)ccc4C(C)=CC3(C)C)nn2)cc1,0
CCc1ncc(C(=O)N(C)C(C)c2ccon2)cn1 (stereo unspecified),0
SMILES,Tg IFNy HTS
CNC(=O)c1ccc(-c2cc(NCc3ccccn3)nc3[nH]ccc23)o1,0
C=CCN1CCOCC2(C1)CN(Cc1cnn(C)c1)CCO2 (stereo unspecified),0
Cc1ccc(C)c(-c2coc(-c3ccc(NC(=O)Nc4cccc(F)c4)cc3)n2)c1,0
CC(=O)c1ccc(-c2cc(NCc3ccncc3)nc3[nH]ccc23)nc1,0
CN1CCC(Cc2noc(-c3ccnc(-n4cnnc4)c3)n2)CC1,0
Cc1ccc(C(=O)N2CCC(c3nnc(-c4cnc(C)cn4)o3)CC2)cc1,0
CC1NC(=O)COC12CCN(Cc1nccn1C)CC2 (stereo unspecified),0
COc1ccc(S(=O)(=O)N2CCC[C@@H]2C(=O)NCCc2csc(C)n2)cc1OC,0
CCCn1cnc(-c2nc(C(=O)NC3CC3)c3ccccn23)c1,0
O=C(COc1ccccc1C(=O)NCC1CCCO1)NC12CC3CC(CC(C3)C1)C2 (stereo unspecified),0
CCc1ccccc1NC(=O)N1CCc2nc(-c3cccc(OC)c3)sc2C1,0
CCCCc1n[nH]c(=O)n1Cc1cccc(C)c1,0
COC(=O)CCNc1ccc(Cl)cc1,0
CC1CCN(S(=O)(=O)c2ccc3c(ccc(=O)n3CC(=O)NC3CCCC3)c2)CC1,0
CC(=O)N[C@H]1CCN(Cc2cnc(-c3ccccc3C)s2)C1,0
Cc1oc(C2CCN(S(=O)(=O)c3cccc(C#N)c3)CC2)nc1C(=O)N1CCOCC1,0
COc1ccc(Nc2cc(C)nc3ccc(C)cc23)cc1,-97
CC(C)CN1C2COCC1CN(Cc1nccs1)C2,0
COc1ccc(CCNC(=S)N2CCC(c3nc4ccccc4o3)CC2)cc1OC,0
COc1ccc(S(=O)(=O)N2CCC3(CC2)Nc2ccc(Cl)cc2-n2cccc23)cc1,0
COc1ccc(CN(Cc2cccc(F)c2)C(=O)C2CCOC2)cc1 (stereo unspecified),0
O=C1CCCN1CC1CN(CC2CCOC2)Cc2nccn2C1 (stereo unspecified),0
COc1cc(C(=O)Nc2ccc(-c3nc(-c4ccccc4)co3)cc2)cc(OC)c1OC,0
O=C(Nc1ccc(CN2CCOCC2)cc1)c1cc2ccccc2o1,0
COc1cccc(C#Cc2ccc3c(c2)O[C@H](CN(C)C(=O)CN2CCOCC2)[C@@H](C)CN([C@@H](C)CO)S3(=O)=O)c1,0
C=CCN(CC=C)C(=O)Nc1ccc2nsnc2c1,-81
CCCc1nnc(NC(=O)C2CC(=O)N(CCc3c[nH]c4ccc(Cl)cc34)C2)s1 (stereo unspecified),-91
COc1ccc(CN(CCN(C)C)c2ncccn2)cc1,0
